Many of the other results were omitted from the sample, so hits are more common in it than they were.
Pf Dd2 inh: blocks in vitro growth of P. falciparum Dd2; Potency, µM (doses to about 28.9 µM), hits mostly inhibitors; P. falciparum Dd2 growth, SYBR Green, 72 h; 4.3% of 120,000 active; AID 1347417; active = well fitted inhibition curve with a large enough effect; note: nearly all actives have a fitted effect of over 65% in size
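Infected erythrocytes (Dd2, 0.3% parasitemia, 2.5% hematocrit final) are added to compound in RPMI-1640/Albumax II medium, grown 72 h at 37C in low oxygen, then lysed with saponin/Triton-X containing SYBR Green and read by fluorescence.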
Hits are given with their value; i = inactive; [ ] = another dose, or the depositor's remark.

SMILES	Pf Dd2 inh
Cc1ccc(NC(=O)N2CCc3c(c4ccccc4n3C)C2)cc1	i
COCC1CCN(C(=O)c2coc(COc3cccc(F)c3)n2)C1 (stereo not given)	i
O=C(c1ccc2c(c1)N(Cc1ccc(F)cc1)C(=O)c1ccccc1S2(=O)=O)N1CCCC1	i
CCOC(=O)c1c(S(=O)(=O)N2CCCC(C(=O)N3CCN(c4cc(C)ccc4C)CC3)C2)c(C)n(C)c1C (stereo not given)	1µM
CC1CCN(C(=O)CSc2nnc(-c3ccccc3Cl)o2)CC1	i
COc1cccc(NC(c2nnc(-c3ccccc3)o2)c2ccc(F)cc2Cl)c1 (stereo not given)	10µM
Cc1ccc(CN2CC[C@H](c3nnc(-c4ccccc4)o3)C2)cc1	10µM
CN1c2cc(C(=O)NCc3cccc(Cl)c3)ccc2C(=O)N2CCCCCC21 (stereo not given)	i
Cc1ccccc1[C@H]1C[C@@H](O)[C@@H](O)[C@@H]1NS(=O)(=O)c1cccc(C#N)c1	i
CCOc1ccc(CN2C(=O)c3ccccc3Sc3ccc(C(=O)NC4CCC(C)CC4)cc32)cc1 (stereo not given)	11µM
CCCn1ncc(-c2nc(Cc3cccs3)nn2CC(=O)O)c1C	i
COc1ccc(-c2nnc3n2CCN(C(C)=O)C3)cc1	i
Cc1cc(C[C@@H]2COC[C@@H]2NC(=O)c2cc(=O)n(-c3ccccc3)[nH]2)on1	i
Cc1ccc(F)cc1CC(=O)N1C[C@@H](CN2CCOCC2)[C@@H](CO)C1	i
CCOC(=O)C1CCN(C(=O)c2nn(-c3ccc(OC)c(Cl)c3)c(=O)c3c2c2ccccc2n3C)CC1	11µM
COc1cccc(C(=O)N2CCC3(CC2)N=C(c2ccc(C)cc2)NO3)c1	i
CCn1c(CO)nnc1C1CC(NC(=O)c2sccc2N)C1 (stereo not given)	i
Cc1ccc(NC(=O)Cn2c(C)cc3nc4n(c(=O)c32)CCC4)cc1Cl	i
Cc1cccc(C(=O)NCc2nnc3cc(-c4nc(C)no4)ccn23)c1	i
O=C(CN1C(=O)NC2(CCOCC2)C1=O)Nc1ccc(Cl)cc1F	i
COCCOC1CCOC2(CCN(C(=O)c3cccc(F)c3)CC2)C1 (stereo not given)	i
O=C(NCc1ccccc1)O[C@H]1COCCN(c2nc3ccccc3s2)C1	i
O=C(O)CCn1ncc2cc(OC3CCN(C(=O)c4cc(F)ccc4Cl)CC3)ccc21	i
COc1ccc(-n2c(SCC(=O)NCc3ccc(C)cc3)nc3n[nH]c(C)c3c2=N)cc1	10µM
CC(C)(C)c1ccnc(N[C@H]2CO[C@H]3[C@@H]2OC[C@@H]3NC(=O)c2ccco2)n1	i
SMILES	Pf Dd2 inh
COc1ccc(N2CCN(CCCNC(=O)c3cc(Nc4ccccc4OC)nc4ccccc34)CC2)cc1	i
O=C1CCN(S(=O)(=O)c2ccccc2)CCCN(C(=O)NCc2ccccc2)CCN1	i
CCOC(=O)c1c(C)[nH]c(C)c1S(=O)(=O)NCC(=O)Nc1cc(Cl)ccc1OC	i
Cn1cccc1C(=O)N[C@H]1C[C@H]2C(=O)Nc3ccc(/C=C/c4ccccc4)cc3C(=O)N2C1	i
C[C@H]1[C@@H]2[C@@H](O)C([C@H](C)C(=O)NCc3cccs3)CC[C@@]2(C)CC[C@@H]1NC(=O)COc1ccccc1 (stereo not given in full)	i
Cc1ccc(N2CC(c3noc(C4(c5ccccc5)CC4)n3)CC2=O)cc1 (stereo not given)	i
CCOC(=O)c1nc(Nc2ccccc2OC)c2ccccc2n1	i
CCc1ccc(NC(=O)C2CCCN2S(=O)(=O)c2cccc3nsnc23)cc1 (stereo not given)	i
Cc1ccc(C#N)c(-c2cc(NCc3cccnc3)nc3[nH]ccc23)n1	i
Cc1ccc(-c2cnc(C3CC3)o2)cc1S(=O)(=O)Nc1cccc(C#N)c1	i
CCOC(=O)c1ccc(N2C(=O)c3n[nH]c(-c4cccs4)c3C2c2ccc(O)c(OC)c2)cc1 (stereo not given)	i
CC(C)n1cnnc1CC1CCCN(C(=O)c2n[nH]c3ccccc23)C1 (stereo not given)	i
Cc1ccc(NC(=O)N2CCN(c3nnc(C)c4c(C)n(-c5ccccc5)nc34)CC2)c(Cl)c1	i
Cn1nnnc1SCCCNCc1cc(Cl)ccc1OCc1ccccc1	7.9µM
Cc1ccc(Nc2c(-c3ccsc3)nc3c(C)cccn23)cc1	i
Cc1cccc(NC(=O)c2c(NC(=O)C(F)(F)F)sc3c2CCCCC3)c1	4.5µM
Cc1nn(C)c2nc(-c3ccccn3)nc(NCc3ccc4c(c3)OCO4)c12	8.9µM
CNc1ccnc(N2CCC3(CCCN(C4CCOCC4)C3=O)C2)n1 (stereo not given)	i
O=C(c1c[nH]c2ccccc12)N1CCN(c2cc(-c3cccs3)[nH]n2)CC1	i
CN1CCCCCCN(C(=O)c2ccc3ccccc3n2)[C@H]2CCC[C@H]2C1=O	6.3µM
CN1CC(=O)N(C2CCNCC2)Cc2c(NCCN3CCOCC3)ncnc21	i
C=CCNC(=O)c1cn2c(n1)CN([S+](=O)([O-])c1cccc(C(F)(F)F)c1)CC2	i
Cc1ccc(OCCn2c(COc3ccc(Cl)cc3)nc3ccccc32)cc1	i
O[C@H]1CC[C@@H](Cc2cc(-c3ccc(F)cc3)on2)O[C@@H]1CNCc1ccncc1	10µM
Cc1nsc(NC(=O)N2CCC(C(C)O)CC2)n1 (stereo not given)	i
SMILES	Pf Dd2 inh
CCOC(=O)C1CCN(C(=O)C2COC3(CCC(C)CC3)N2C(=O)c2cccc(C)c2)CC1 (stereo not given)	i
NC(=O)c1ccc(-c2nc3c([nH]2)CN(c2ncnc4ccsc24)CC3)cc1	10µM
O=C1Nc2ccccc2C12CN(Cc1ccsc1)C2	i
CCC1CN(C(=O)c2ccc(-c3ccsc3)nc2)CCN1C(C)C (stereo not given)	i
O=C(N[C@@H]1CN[C@H](CO)C1)C1CC1	i
COc1ccc(C2Cn3nnc(-c4noc(-c5ccc(N(C)C)cc5)n4)c3CO2)cc1 (stereo not given)	i
Cc1cccc([S+](=O)([O-])N2CCC3(CC2)OCCN(c2cccnc2)C3=O)c1	i
CCN(Cc1ccccc1)C(=O)Cn1c(C)ccc(NS(=O)(=O)c2ccccc2)c1=O	i
CCCC1c2nccn2CCCN1C(=O)CCc1c(C)nn(C)c1C (stereo not given)	i
COCC1CN(C(C)=O)CC12CCN(Cc1ccccc1OC(C)C)CC2 (stereo not given)	i
Cc1ccc(N2CCC(NC(=O)Cc3ccccc3C)C2=O)cc1 (stereo not given)	i
COc1ccc([C@H]2C[C@@H](O)[C@@H](O)[C@@H]2NC(=O)c2ccc(C(F)(F)F)cc2)cc1	i
CC(C)c1nc2cc(NC(=O)C[C@H]3NC(=O)c4ccccc4NC3=O)ccc2n1C	i
CC(C)C(=O)N1[C@@H]2CC[C@H]1CC(NC(=O)c1ccncc1)C2 (stereo not given in full)	i
Cc1ccc(C(=O)N2CCC[C@H]2c2nc(-c3ccccc3Cl)no2)cc1	i
O=C(NCc1ccc2c(c1)OCO2)c1ccc2c(c1)N(Cc1cccc(Cl)c1)C(=O)c1ccccc1S2	10µM
CC(C)CCN1CCC2(C1)C(=NC1CCCC1)NC(=O)N2c1cc(F)cc(F)c1 (stereo not given)	8.9µM
CC(=O)N1CCCN(c2ncc(S(C)(=O)=O)c(C3CCCNC3)n2)CC1 (stereo not given)	i
COc1cc(CNCCc2ccccc2C)ccc1OCC(O)CN1CCOCC1 (stereo not given)	11µM
Cc1cc(NCC(C)n2ccnc2)n2nc(C)c(C)c2n1 (stereo not given)	i
Cc1ccc(C)c(C(=O)CSc2nc3cc(C(=O)NC4CCCC4)ccc3c(=O)n2CC2CCCO2)c1 (stereo not given)	10µM

Screens deposited in PubChem by National Center for Advancing Translational Sciences (NCATS).
